Measurements reported in the supplement of paper PMC10477191.
± gives the standard deviation of the averaged measurements.

Each molecule was assayed on Drosophila virilis antennal basiconic sensillum AB5 (assay: odor-evoked OSN spike response (post minus pre-stimulus); higher = stronger neuronal excitation). Details: odor dilution: 10^-4.
Protocol: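 Single sensillum recordings from antennal basiconic sensilla of D. virilis. A 500 ms pulse of odorant (10^-4 in mineral oil or DMSO) was delivered; the response is the change in spike frequency between the 1 s pre- and post-stimulus windows (spikes/s).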

Compound | odor-evoked OSN spike response [spikes/s]
CC(=O)OC/C=C(\C)CCC=C(C)C [geranyl acetate] | 81 ± 11
COC(=O)c1ccccc1 [methyl benzoate] | 49.2 ± 8.7
COc1cccc(OC)c1O [Phenol, 2,6-dimethoxy- (powder)] | 54 ± 20
CC(=O)c1ccccc1 [Acetophenone] | 65.7 ± 8.1
CCCCCOC(C)=O [pentyl acetate] | 65.7 ± 11
